Only some compounds are listed: those with a hit (about 8% of all), similar ones and a draw of the others.
ELG1 repair inh: qHTS screen for small molecules that inhibit ELG1-dependent DNA repair in human embryonic kidney (HEK293T) cells expressing luciferase-tagged ELG1; AID 504467, 2011; hit rate 2.3% among 330,000; HEK293T ELG1-luciferase reporter, luminescence, 16 h; DNA damage induced by 5-fluorouridine; Potency, µM (series often up to 46.1 µM), for the others: top-dose activity change, negative = inhibition, most hits filed as inhibitors; also: potency is read from the fitted curve at half-maximal effect; nearly all actives have a fitted effect of over 55% in size
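Cells (2,000 per well) received 5-fluorouridine plus test compound or DMSO and were incubated 16 hr at 37 °C, 5% CO2. Luciferase activity was read by luminescence 30 min after ONE-Glo addition; signal suppression marked inhibition of damage-induced ELG1 function.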
Gal4-VP16 FLuc: VP16 counterscreen qHTS for inhibitors of ROR gamma transcriptional activity. Drosophila S2 Gal4-VP16 UAS-luciferase, luminescence, 20 h. Potency, µM (highest dose often 53.6 µM), inactives show top-dose activity, negative = inhibition, usual class: inhibitors. hit rate 3.5% among 310,000;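 also: Gal4-VP16 expression switched on by copper sulfate through the metallothionein promoter; potency is read from the fitted curve at half-maximal effect; nearly all actives have a fitted effect of over 50% in size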
Coupling enz: qHTS Assay for Inhibitors of Fructose-1,6-bisphosphate Aldolase from Giardia Lamblia: Coupling assay counterscreen; coupling enzyme system counterscreen, AmpLite Red fluorescence; activity change, negative = inhibition, % at 58.2 µM, hits read low; hit rate 0.67% among 290,000; in the data active = activity change below about -30%
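Activity here indicates interference with the coupling reaction, not aldolase inhibition. Compounds at 57.5 uM final met coupling enzymes for 10 min at RT; substrate and AmpLite Red detection followed, with a 525/598 nm fluorescence read after 20 min.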
RORgamma inh: qHTS for inhibitors of ROR gamma transcriptional activity. AID 2551, 2010. hit rate 5.4% among 310,000. Potency, µM (top dose mostly 53.6 µM), for the others: at the highest dose activity change, negative = inhibition, most hits filed as inhibitors. Drosophila S2 Gal4-RORgamma UAS-luciferase reporter, 20 h; also: potency is read from the fitted curve at half-maximal effect; nearly all actives have a fitted effect of over 60% in size
Target sequence (P51450 whole entry, looked up, the tested form may be a part): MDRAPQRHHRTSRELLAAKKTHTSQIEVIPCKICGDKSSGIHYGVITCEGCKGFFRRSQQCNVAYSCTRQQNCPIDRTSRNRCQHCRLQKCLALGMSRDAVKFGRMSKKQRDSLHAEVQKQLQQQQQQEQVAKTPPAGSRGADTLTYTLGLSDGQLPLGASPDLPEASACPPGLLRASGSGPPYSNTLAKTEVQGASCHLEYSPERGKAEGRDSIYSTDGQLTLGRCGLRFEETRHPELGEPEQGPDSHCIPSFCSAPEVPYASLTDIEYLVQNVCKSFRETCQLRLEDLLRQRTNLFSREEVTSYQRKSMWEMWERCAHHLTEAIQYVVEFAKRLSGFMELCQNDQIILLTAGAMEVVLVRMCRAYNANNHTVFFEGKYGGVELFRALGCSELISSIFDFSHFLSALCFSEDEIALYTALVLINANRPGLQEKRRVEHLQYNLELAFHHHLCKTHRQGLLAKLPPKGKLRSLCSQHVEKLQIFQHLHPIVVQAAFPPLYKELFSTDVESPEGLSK
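Stably transfected Drosophila Schneider cells are the test system, with ROR gamma fused to Gal4 and luciferase under UAS control; luminescence is read after 20 hr of 700 uM copper sulfate induction at ambient temperature.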
TSHR antagonist: Antagonists of the Thyroid Stimulating Hormone Receptor: HTS campaign | Thyrotropin receptor (Homo sapiens), P16473 | TSHR-expressing cells, TSH-stimulated cAMP HTRF, 2 h; active compounds read low | activity change, negative = inhibition, % at 11.5 µM | hit rate 0.2% among 330,000;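 active = activity change below a set negative limit, meaning inhibition stronger than a set level, cut at about -70% in these data; inconclusive = activity change between two set negative limits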
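Freshly harvested TSHR cells receive pin-tooled compound, then EC80 TSH at 4nM final. After 2 hours at 37 deg C, antibody in lysis buffer and cAMP-d2 are added; 30 minutes at ambient temperature precede the HTRF read.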
Active calls of the source: *; u = inconclusive; x = no result given; ! = not confirmed by another sample; [ ] = remark or other dose. Unless noted, calls follow the shape of the dose curve; as a rule, active = well fitted curve in the direction sought with a large enough effect; inconclusive = small, poorly fitted or top-dose-only effect, or another doubt; inactive = no such curve, though single readings can be large; an effect the other way counts as inactive or inconclusive. % is scaled to controls: 0 for no effect and ±100 for the full control effect.

SMILES	ELG1 repair inh	Gal4-VP16 FLuc	Coupling enz	RORgamma inh	TSHR antagonist
COc1ccc(CN2CCN(C(=O)c3ccc(-c4ccccc4)cc3)CC2)c(OC)c1OC	21.1%	3.4%	-0.8	0.0%	20.9
CCOC(=O)c1c(NC(=S)Nc2ccccc2)sc2c1CC(C)(C)SC2	u	3.98µM*	1.5	2.82µM*	-4.4
Cc1cccc(NC(c2ccc(O)cc2)c2ccc3ccc(C)nc3c2O)n1 (stereo unspecified)	-3.6%	-3.6%	-7.9	10µM*	-1.6
O=C(O)c1ccc(NC(=S)NC(=O)c2cncc(Br)c2)cc1	u	u	-1.0	u	19.8
O=C(CCC(=O)NNC(=S)Nc1ccccc1)NCc1ccccc1	x	u	-2.2	10µM*	x
O=C1CCC/C1=C/Nc1ccc(Cl)cc1	u	10.5%	-11.5	6.7%	7.8
CC(C)OC(=S)N/C(=N\S(=O)(=O)c1ccccc1)c1ccccc1	13.8%	22.1%[0.365 µM]	-0.1	0.447µM*	-4.6
COc1cc(/C=C/C(=O)c2ccc3c(c2)OCO3)cc(OC)c1OC	16.4µM*	x	x	x	-6.9
COc1ccccc1C1CC(c2ccccc2)=NN1S(=O)(=O)c1ccccc1 (stereo unspecified)	23.1µM*	-5.6%	0.3	8.6%	7.8
COc1cccc(/C=N/Nc2nn3cnnc3c3ccccc23)c1O	-4.9%	2.82µM*	-1.1	1.41µM*	-20.1
Cc1ccc(-c2nc(-c3ccccn3)no2)cc1[N+](=O)[O-]	u	6.31µM*	2.4	10µM*	0.6
CCOc1cccc(/C=N/NC(=O)c2cc(C3CC3)[nH]n2)c1O	2.59µM*	2.82µM*	-1.7	2.24µM*	1.5
Oc1c(Br)cc(/C=N/n2c(-c3ccccc3)n[nH]c2=S)c(Br)c1O	1.3%	u	2.1	u	-15.4
CCc1c(C)sc(NC(=S)N2CCN(C(=O)C3CCCO3)CC2)c1C(=O)OC (stereo unspecified)	4.3%	23.4%	x	1.3%	-0.8
CC(=O)Nc1ccc(S(=O)(=O)N2CCc3nc(COc4ccccc4)c4c(c3C2)CO[C@@H](C)C4)cc1	x	x	-0.2	x	x
CC1(C)C2CCC1(CS(=O)(=O)NCc1ccc(S(N)(=O)=O)cc1)C(=O)C2 (stereo unspecified)	-3.7%	1.6%	0.3	-14.8%	10.2
CCn1cc(/C=N/NC(=O)c2ccc(C#N)cc2F)c2ccccc21	u	10µM*	-31.8*	-140.0%	6.4
CC1(C)CC(C)(c2ccc(O)cc2O)N(c2ccc3ccccc3c2)C(=S)N1 (stereo unspecified)	u	u	-8.1	7.94µM*	-6.1
Cc1cccc(NC(=S)Nc2ccc(Oc3ccccc3)cc2)n1	26.4%	u	4.6	8.9%	-34.9
COC(=O)CCCC1=CC2=CC(=O)C(C)(OC(=O)c3cccs3)C(=O)C2=CN1CCCCO (stereo unspecified)	9.4%	-6.7%	-40.9*!	-29.5%	1.1
Cc1cccc(N=C2NN=C(c3ccccc3F)CS2)c1C	u	u	0.9	u	-1.6
CCOc1ccccc1NC(=O)c1nc(S(=O)(=O)Cc2cccc(C)c2)ncc1Cl	u	2.51µM*	x	8.91µM*	-82.8*
COc1ccccc1NS(=O)(=O)c1cccc(NS(=O)(=O)c2cc(C(=O)O)ccc2OC)c1	22.8%	x	x	x	15.1
O=C(CSc1cccc[n+]1[O-])N1CCCCCC1	1.5%	1.1%	1.4	-21.9%	9.9
OC1CCCC1	21.2%	0.4%	x	-21.6%	3.7

High-throughput results from PubChem BioAssay.
